# Laboratory results published in PubChem BioAssay (EPA / NIEHS).
# The source made the active and inactive calls. Rule for the calls: active = hit-call score of the fitted dose curve at least 0.9, where 1 is the maximum; inactive = score below 0.9.
# Tests used:
# Details in all cases: mRNA level, 48 h; actives raise or lower the signal
# [1] = read-out: Heat shock 70 kDa protein 1 (HSPA1A), gene 3303; assay: LTEA_HepaRG_HSPA1A: Life Technologies and Expression Analysis (LTEA) Assay for Heat shock 70 kDa protein 1 (HSPA1A) using HepaRG (AID 2283502)
# Summary of the method: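 Cells were plated and cultured for 48 h, then switched to serum-free induction medium. Chemicals were added at eight half-log concentrations up to 100 uM for 48 h. RNA was then isolated and HSPA1A measured by qRT-PCR with bidirectional curve fitting against DMSO.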
# [2] = read-out: Hypoxia-inducible factor 1-alpha (Homo sapiens) (UniProt Q16665); assay: LTEA_HepaRG_HIF1A: Life Technologies and Expression Analysis (LTEA) Assay for Hypoxia-inducible factor 1 (HIF1A) Trancription factor using HepaRG (AID 2283503)
# Summary of the method: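 HIF1A transcript level read by qRT-PCR (ACTB, GAPDH, POLR2A normalization) after 48 h chemical exposure of HepaRG cultures. Eight half-log concentrations, top 100 uM, 0.5% DMSO vehicle, duplicates; bidirectional curve fit against DMSO baseline.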
# [3] = read-out: 3-Hydroxy-3-Methylglutaryl-CoA Synthase 2 (HMGCS2), HMGCS2 (gene 3158); assay: LTEA_HepaRG_HMGCS2: Life Technologies and Expression Analysis (LTEA) Assay for 3-Hydroxy-3-Methylglutaryl-CoA Synthase 2 (HMGCS2) using HepaRG (AID 2283504)
# Summary of the method: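 Differentiated human HepaRG cells were exposed in duplicate for 48 h in serum-free induction medium to eight concentrations (top 100 uM, half-log steps, 0.5% DMSO). HMGCS2 mRNA was quantified by TaqMan qRT-PCR, normalised to ACTB, GAPDH and POLR2A, then fitted bidirectionally against DMSO.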
# HGF (gene 3082) = assay: LTEA_HepaRG_HGF: Life Technologies and Expression Analysis (LTEA) Assay for Hepatocyte Growth Facto (HGF) using HepaRG (AID 2283505)
# Summary of the method: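 Differentiated human HepaRG cells in serum-free induction medium were exposed in duplicate for 48 h to eight concentrations (top 100 uM, half-log steps, 0.5% DMSO). HGF mRNA was quantified by qRT-PCR, normalized to ACTB, GAPDH and POLR2A.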
# [4] = read-out: Insulin Like Growth Factor 1 (IGF1), IGF1 (gene 3479); assay: LTEA_HepaRG_IGF1: Life Technologies and Expression Analysis (LTEA) Assay for Insulin Like Growth Factor 1 (IGF1) using HepaRG (AID 2283506)
# Summary of the method: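 Cells are thawed, plated and cultured 48 h, then exposed in duplicate to chemical (highest 100 uM, half-log steps, 0.5% DMSO) for another 48 h. Total RNA is analysed by Fluidigm qRT-PCR for IGF1 expression relative to vehicle.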
# [5] = read-out: Intercellular Adhesion Molecule 1 (ICAM1), ICAM1 (gene 3383); assay: LTEA_HepaRG_ICAM1: Life Technologies and Expression Analysis (LTEA) Assay for Intercellular Adhesion Molecule 1 (ICAM1) using HepaRG (AID 2283507)
# Summary of the method: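 Differentiated HepaRG cells in serum-free induction medium were exposed in duplicate for 48 h to eight half-log concentrations up to 100 uM in 0.5% DMSO. Transcript levels were measured by qRT-PCR normalized to ACTB, GAPDH and POLR2A; bidirectional fits relative to DMSO.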
# [6] = read-out: Interleukin 6 (IL6), IL6 (gene 3569); assay: LTEA_HepaRG_IL6: Life Technologies and Expression Analysis (LTEA) Assay for Interleukin 6 (IL6) using HepaRG (AID 2283509)
# Summary of the method: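 qRT-PCR read-out of IL6 transcript, normalized to three housekeeping genes, after 48 h chemical exposure of HepaRG cells; 8-point half-log series, top 100 uM, 0.5% DMSO vehicle. Bidirectional curve fitting against DMSO baseline.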
# [7] = read-out: Interleukin 6 Receptor (IL6R), IL6R (gene 3570); assay: LTEA_HepaRG_IL6R: Life Technologies and Expression Analysis (LTEA) Assay for Interleukin 6 Receptor (IL6R) using HepaRG (AID 2283510);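 for AC50: TaqMan qRT-PCR signal normalized to ACTB GAPDH and POLR2A housekeeping genes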
# Summary of the method: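 Cells were thawed, plated and cultured 48 h, then medium was changed to serum-free induction medium. Chemicals were added in duplicate (100 uM top, half-log steps, 0.5% DMSO) for 48 h. Lysates were analyzed by qRT-PCR for IL6R expression.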
# [8] = read-out: Potassium channel subfamily K member 1 (KCNK1), KCNK1 (gene 3775); assay: LTEA_HepaRG_KCNK1: Life Technologies and Expression Analysis (LTEA) Assay for Potassium channel subfamily K member 1 (KCNK1) using HepaRG (AID 2283511)
# Summary of the method: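 HepaRG, 48 h exposure, 8-pt half-log series top 100 uM, 0.5% DMSO vehicle, duplicates. Readout: KCNK1 transcript by qRT-PCR (Fluidigm array), housekeeping-normalized; bidirectional curve fit relative to DMSO baseline.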
# [9] = read-out: Keratin 19 (KRT19), KRT19 (gene 3880); assay: LTEA_HepaRG_KRT19: Life Technologies and Expression Analysis (LTEA) Assay for Keratin 19 (KRT19) using HepaRG (AID 2283512)
# Summary of the method: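 Differentiated human HepaRG cells, plated 48 h, were exposed in duplicate for 48 h in serum-free induction medium to eight half-log concentrations up to 100 uM in 0.5% DMSO. KRT19 mRNA was quantified by qRT-PCR, normalized to ACTB, GAPDH and POLR2A, and fitted bidirectionally versus DMSO.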
# [10] = read-out: JUN Transcription Factor, JUN (gene 3725); assay: LTEA_HepaRG_JUN: Life Technologies and Expression Analysis (LTEA) Assay for JUN Transcription Factor using HepaRG (AID 2283513)
# Summary of the method: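 Read-out is JUN transcript level by TaqMan qRT-PCR, normalized to ACTB, GAPDH and POLR2A, after 48 h chemical treatment of HepaRG cells. Concentration-response spanned eight half-log points up to 100 uM in 0.5% DMSO.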
# [11] = read-out: Lipase C (LIPC), LIPC (gene 3990); assay: LTEA_HepaRG_LIPC: Life Technologies and Expression Analysis (LTEA) Assay for Lipase C (LIPC) using HepaRG (AID 2283514)
# Summary of the method: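 HepaRG, 48 h exposure, 8-pt half-log series from 100 uM in 0.5% DMSO, duplicates. Readout: LIPC mRNA by Fluidigm qRT-PCR, housekeeping-normalized (ACTB/GAPDH/POLR2A). Gain or loss fitted bidirectionally against DMSO baseline.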
# [12] = read-out: Lipoprotein lipase (LPL), LPL (gene 4023); assay: LTEA_HepaRG_LPL: Life Technologies and Expression Analysis (LTEA) Assay for Lipoprotein lipase (LPL) using HepaRG (AID 2283515)
# Summary of the method: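 HepaRG, 48 h exposure, 8-pt half-log dilutions from 100 uM, 0.5% DMSO vehicle, duplicates; qRT-PCR (Fluidigm array) of LPL mRNA vs housekeeping genes; bidirectional curve fit relative to DMSO baseline.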
# [13] = read-out: MicroRNA 122 (MIR122), gene 406906; assay: LTEA_HepaRG_MIR122: Life Technologies and Expression Analysis (LTEA) Assay for MicroRNA 122 (MIR122) using HepaRG (AID 2283516); note: the transcript read is the microRNA miR-122
# Summary of the method: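 Human liver HepaRG cultures receive test chemicals for 48 h at eight half-log concentrations from 100 uM. Expression is quantified by qRT-PCR with ACTB/GAPDH/POLR2A normalization and fitted bidirectionally against 0.5% DMSO.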
# [14] = read-out: matrix metalloproteinase-10 (MMP10), MMP10 (gene 4319); assay: LTEA_HepaRG_MMP10: Life Technologies and Expression Analysis (LTEA) Assay for matrix metalloproteinase-10 (MMP10) using HepaRG (AID 2283517)
# Summary of the method: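 Transcript levels come from Fluidigm qRT-PCR normalized to three housekeeping genes, with curves fitted bidirectionally against 0.5% DMSO. Human HepaRG cells were dosed for 48 hours at concentrations up to 100 uM.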
# MYC, MYC (gene 4609) = assay: LTEA_HepaRG_MYC: Life Technologies and Expression Analysis (LTEA) Assay for MYC using HepaRG (AID 2283518)
# Summary of the method: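 Differentiated human HepaRG cells, plated 48 h then switched to serum-free induction medium, were exposed in duplicate for 48 h to 8-point half-log series up to 100 uM in 0.5% DMSO. MYC mRNA measured by qRT-PCR, normalized to ACTB/GAPDH/POLR2A.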
# [15] = read-out: matrix metalloproteinase-3 (MMP3), MMP3 (gene 4314); assay: LTEA_HepaRG_MMP3: Life Technologies and Expression Analysis (LTEA) Assay for matrix metalloproteinase-3 (MMP3) using HepaRG (AID 2283519)
# Summary of the method: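 qRT-PCR read-out of MMP3 mRNA (normalised to three housekeeping genes) in HepaRG liver cells after 48 h chemical exposure; 8-point half-log series, top 100 uM, 0.5% DMSO vehicle. Bidirectional curve fitting against DMSO baseline.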
# [16] = read-out: Paternally Expressed 10 (PEG10), PEG10 (gene 23089); assay: LTEA_HepaRG_PEG10: Life Technologies and Expression Analysis (LTEA) Assay for Paternally Expressed 10 (PEG10) using HepaRG (AID 2283520);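 for AC50: PEG10 transcript by qRT-PCR normalised to ACTB GAPDH and POLR2A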
# Summary of the method: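 Human HepaRG cultures are dosed for 48 h across an eight-point half-log series starting at 100 uM, with 0.5% DMSO as vehicle and baseline. Gain or loss of PEG10 transcript is measured by qRT-PCR and fitted in both directions.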
# [17] = read-out: Nuclear factor NF-kappa-B p105 subunit (Homo sapiens) (UniProt P19838); assay: LTEA_HepaRG_NFKB1: Life Technologies and Expression Analysis (LTEA) Assay for Nuclear Factor Kappa B Subunit 1 (NFKB1) using HepaRG (AID 2283521);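 for outcome: TaqMan qRT-PCR transcript normalised to ACTB GAPDH and POLR2A housekeeping genes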
# Summary of the method: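 NFKB1 transcript was measured by TaqMan qRT-PCR on Fluidigm arrays, normalised to three housekeeping genes and fitted in both directions against 0.5% DMSO. HepaRG cells were dosed in duplicate for 48 h in serum-free induction medium, eight half-log steps from 100 uM.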
# [18] = read-out: Insulin-like growth factor-binding protein 1 (IGFBP1), IGFBP1 (gene 3484); assay: LTEA_HepaRG_IGFBP1: Life Technologies and Expression Analysis (LTEA) Assay for Insulin-like growth factor-binding protein 1 (IGFBP1) using HepaRG (AID 2283508)
# Summary of the method: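 Differentiated human HepaRG cells in serum-free induction medium were exposed in duplicate for 48 h to eight concentrations, top 100 uM with half-log dilutions, in 0.5% DMSO. Transcript levels came from qRT-PCR normalised to ACTB, GAPDH and POLR2A, fitted bidirectionally against DMSO.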
# Sequence of Nuclear factor NF-kappa-B p105 subunit (Homo sapiens) (P19838 whole entry, looked up): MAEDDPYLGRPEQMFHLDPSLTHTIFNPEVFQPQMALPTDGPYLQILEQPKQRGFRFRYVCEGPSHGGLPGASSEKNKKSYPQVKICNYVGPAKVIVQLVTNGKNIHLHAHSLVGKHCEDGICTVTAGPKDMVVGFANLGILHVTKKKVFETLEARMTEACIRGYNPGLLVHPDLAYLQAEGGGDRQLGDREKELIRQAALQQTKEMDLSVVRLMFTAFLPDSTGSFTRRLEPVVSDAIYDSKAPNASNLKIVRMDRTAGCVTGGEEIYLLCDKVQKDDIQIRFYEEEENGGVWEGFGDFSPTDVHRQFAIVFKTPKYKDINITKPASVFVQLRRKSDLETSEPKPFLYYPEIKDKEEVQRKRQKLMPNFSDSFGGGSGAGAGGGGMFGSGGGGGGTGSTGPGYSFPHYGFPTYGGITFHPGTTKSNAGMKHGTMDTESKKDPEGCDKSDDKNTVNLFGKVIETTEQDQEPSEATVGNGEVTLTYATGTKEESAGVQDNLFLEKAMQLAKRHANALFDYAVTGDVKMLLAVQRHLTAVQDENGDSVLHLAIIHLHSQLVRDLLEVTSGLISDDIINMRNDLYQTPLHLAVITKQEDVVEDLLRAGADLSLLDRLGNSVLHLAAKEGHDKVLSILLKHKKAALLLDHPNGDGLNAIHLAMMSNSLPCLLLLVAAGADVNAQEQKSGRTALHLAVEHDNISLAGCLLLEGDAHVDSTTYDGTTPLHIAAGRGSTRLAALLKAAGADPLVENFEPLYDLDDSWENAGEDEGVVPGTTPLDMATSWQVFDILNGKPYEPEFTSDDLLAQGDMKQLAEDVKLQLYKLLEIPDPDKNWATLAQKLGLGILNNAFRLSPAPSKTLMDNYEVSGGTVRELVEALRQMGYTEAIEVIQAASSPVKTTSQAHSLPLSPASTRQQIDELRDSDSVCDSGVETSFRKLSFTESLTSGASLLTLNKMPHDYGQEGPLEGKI
# Sequence of Hypoxia-inducible factor 1-alpha (Homo sapiens) (Q16665 whole entry, looked up): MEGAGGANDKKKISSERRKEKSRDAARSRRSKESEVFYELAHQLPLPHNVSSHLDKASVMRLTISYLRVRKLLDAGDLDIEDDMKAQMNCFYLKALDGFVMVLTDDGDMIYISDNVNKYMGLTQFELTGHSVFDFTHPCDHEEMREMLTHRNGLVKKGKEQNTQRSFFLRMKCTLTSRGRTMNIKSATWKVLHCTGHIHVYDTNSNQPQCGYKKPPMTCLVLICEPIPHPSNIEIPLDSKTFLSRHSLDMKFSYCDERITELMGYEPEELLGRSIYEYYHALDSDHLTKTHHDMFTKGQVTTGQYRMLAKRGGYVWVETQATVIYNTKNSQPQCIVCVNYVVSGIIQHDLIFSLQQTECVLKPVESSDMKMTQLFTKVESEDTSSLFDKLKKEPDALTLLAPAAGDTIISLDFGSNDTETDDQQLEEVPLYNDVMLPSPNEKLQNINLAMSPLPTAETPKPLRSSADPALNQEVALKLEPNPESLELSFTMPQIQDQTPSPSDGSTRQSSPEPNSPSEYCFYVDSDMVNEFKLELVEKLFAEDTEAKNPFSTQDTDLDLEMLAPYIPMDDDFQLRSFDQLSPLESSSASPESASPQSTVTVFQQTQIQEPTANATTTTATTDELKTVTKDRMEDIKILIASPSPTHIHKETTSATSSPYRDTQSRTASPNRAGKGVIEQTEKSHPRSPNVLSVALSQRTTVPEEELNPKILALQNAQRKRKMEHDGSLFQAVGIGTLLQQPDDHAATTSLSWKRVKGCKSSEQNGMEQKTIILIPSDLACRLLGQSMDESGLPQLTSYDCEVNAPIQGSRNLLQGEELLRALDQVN
compound,measurement,setting,value
O=CCCCC=O,outcome,[1],inactive
same,outcome,[2],inactive
same,outcome,[3],inactive
same,outcome,HGF (gene 3082),inactive
same,outcome,[4],inactive
same,outcome,[5],inactive
same,outcome,[6],inactive
same,outcome,[7],inactive
same,outcome,[8],inactive
same,outcome,[9],inactive
same,outcome,[10],inactive
same,outcome,[11],inactive
same,outcome,[12],inactive
same,outcome,[13],inactive
same,outcome,[14],inactive
same,outcome,"MYC, MYC (gene 4609)",inactive
same,outcome,[15],inactive
same,outcome,[16],inactive
same,outcome,[17],inactive
CN(C[C@@H](CC[N+]12CCC(C3CCCCC3)(CC1)CC2)c1ccc(Cl)c(Cl)c1)C(=O)c1cc(C(F)(F)F)cc(C(F)(F)F)c1,AC50,[1],71.9 µM (active)
same,AC50,[2],50 µM (active)
same,AC50,[3],67.4 µM (active)
same,AC50,HGF (gene 3082),20 µM (active)
same,AC50,[4],24.1 µM (active)
same,AC50,[5],12.2 µM (active)
same,AC50,[18],13.9 µM (active)
same,AC50,[6],75.6 µM (active)
same,AC50,[7],78 µM (active)
same,AC50,[8],15.8 µM (active)
same,AC50,[9],26.4 µM (active)
same,AC50,[10],88.5 µM (active)
same,AC50,[11],15.8 µM (active)
same,AC50,[12],36 µM (active)
same,AC50,[13],12.7 µM (active)
same,AC50,[14],9.43 µM (active)
same,AC50,"MYC, MYC (gene 4609)",87.2 µM (active)
same,outcome,[15],inactive
same,AC50,[16],28.7 µM (active)
same,AC50,[17],89.7 µM (active)
OCCO,outcome,[1],inactive
same,outcome,[2],inactive
same,outcome,[3],inactive
same,outcome,HGF (gene 3082),inactive
same,outcome,[4],inactive
same,outcome,[5],inactive
same,outcome,[18],inactive
same,outcome,[6],inactive
same,outcome,[7],inactive
same,outcome,[8],inactive
same,outcome,[9],inactive
same,outcome,[10],inactive
same,outcome,[11],inactive
same,outcome,[12],inactive
same,outcome,[13],inactive
same,outcome,[14],inactive
same,outcome,"MYC, MYC (gene 4609)",inactive
same,outcome,[15],inactive
same,outcome,[16],inactive
same,outcome,[17],inactive
